Each structure is given as a SMILES string. The panel holds about 83,000 compounds, 20% with a hit somewhere; the sample as a whole holds those more often.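 Results are percent growth after 48 hours of single-concentration exposure. 100 means growth as in untreated cells, lower positive values show inhibition; negative values down to -100 show cell death.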 A number with no mark means an inactive call. Activity calls are given as the source filed them. Rule for the calls: active = growth percent below 10; inactive = the rest.

Among the data in PubChem BioAssay (NCI) are growth values, retold here.

The subject of the assay is T-47D breast. Description: NCI-60 one-dose screen, 48 h (100 = growth as untreated, 0 = no growth, -100 = all killed). Conditions: 10 µM unless noted.
Regarding `O=C1[C@@H]2Cc3c([nH]c4ccccc34)[C@H](c3ccc(Br)cc3)N2C(=O)CN1C1CCN(Cc2c(Cl)cccc2Cl)CC1`, the growth was 88.5%.
Turning to `O=C1/C(=C/C=C/c2ccco2)SC(=S)N1Cc1ccccc1`, the growth was 75.6%.
In the case of `O=C(COc1ccc(/C=C2\C(=O)Nc3ccc(Cl)cc32)cc1)Nc1ccc(Cl)cc1` it was 68.8%.
As for `N#C/C(=N\Nc1ccc(F)cc1)C(=O)Nc1cc(-c2ccccc2)nn1-c1ccccc1`, the growth was -5.1% (active).
On to `Clc1ccc2c(N/N=C/c3c[nH]c4ccccc34)ccnc2c1`, for which the growth is -54.5% (active).
For `CN1CCN(Cc2ccc(NC(=O)c3cncc(C#Cc4cnc5ccc(NCCO)nn45)c3)cc2C(F)(F)F)CC1`, the growth is 21.5%.
For `C#CCOc1ccc(/C=N/Nc2nc(-c3ccc(OC)cc3)cs2)cc1`, the growth was 68.7%.
In the case of `Cc1ccc(/C(N)=N/C(N)=N/c2nc3ccccc3s2)cc1` it was 80.9%; in that of `CC(=O)Nc1cc(N2CCOCC2)c2nc(NC(=O)c3[nH]c(C)c(Cl)c3Cl)sc2c1`, 46.9%.
In the case of `CN(C)c1ccc(/C=N/Nc2nc(N/N=C/c3ccc(N(C)C)cc3)nc(N3CCCCC3)n2)cc1`, the growth was 46%.
For `N#Cc1c(-c2cccs2)cc(-c2cnccn2)nc1SCC(=O)N/N=C/c1ccc(Cl)cc1`, the growth is 93.8%.
In the case of `COc1ccc(OC)c(NC(=O)CCCCCCNC(=O)C(O)(O)C(F)(F)F)c1`, the growth was 22.4%.
On to `C/C(=N/N)c1nnn(-c2ccc(Br)cc2)c1C`, for which the growth is 102%.
Under `CC(C)NC(=O)c1cc(-c2ccc(NC(=O)Nc3ccc(F)c(C(F)(F)F)c3)cc2)nc2cccnc12` stands 80.3%; under `COc1cc(C(C)=C(c2ccc(OCCN(C)C)cc2)c2ccc(OCCN(C)C)cc2)ccc1F`, 93.4%; under `CN1CCN(CC#CCn2c3c(c4ccccc42)C[C@]2(C)[C@H]4CC=C5[C@@H]6CC(C)(C)CC[C@]6(C(=O)N6CCOCC6)CC[C@@]5(C)[C@]4(C)CC[C@H]2C3(C)C)CC1`, 78.7%.
Turning to `COc1cc(/C=C2/C(=O)Nc3ccc(Cl)cc32)ccc1OCc1ccc(Cl)cc1`, the growth was 80.5%.
Under `Cc1[nH]c(C(=O)Nc2ccccc2OCc2cccc(C(=O)NC3CCCNC3)c2)c(Cl)c1Cl` (stereo not given) stands -9.08% (active).
Regarding `O=S(=O)(NCCCNc1nccc(-c2[nH]c(-c3ccccc3)nc2-c2ccc(F)c(O)c2)n1)c1ccccc1`, the growth is 90.1%.
Under `COc1ccc(Cn2cc(C#N)c(N)c2C(C)=O)cc1` stands 96.8%; under `CC(Nc1ncnc2ccc(-c3cnc4cnccn34)cc12)c1ccccc1` (stereo not given), 17.5%; under `O=C(NCCNc1cc(-c2cn(-c3ccccc3)nc2-c2cccc(O)c2)ccn1)Nc1cc(C(F)(F)F)cc(C(F)(F)F)c1`, 90.5%.
Under `C#CCN(C)CCCOc1ccc(NC(=O)CCCCCCC(=O)NO)cc1Cl` stands -2.41% (active).
`O=C(CSc1nnc(-c2ccc(Cl)cc2)n1-c1ccccc1)Nc1ccc(Cl)cc1`: the growth is 30.9%.
`CN1CCN(Cc2ccc(/C=N/Nc3ccnc4cc(Cl)ccc34)cc2)CC1`: the growth is 103%.
In the case of `N#Cc1c(-c2cccs2)cc(-c2cnccn2)nc1SCC(=O)N/N=C/c1cccs1` it was 50.1%.
For the molecule `CCCCCCN1C=C/C(=C\C(=O)n2ccc3ccccc32)c2ccccc21`, the growth was 31.1%.
Turning to `CC(C)(C)Nc1nc2c(OCCc3ccccc3)cccn2c1-c1cccc(Oc2ccccc2)c1`, the growth was 8.72% (active).
On to `Cn1cc(-c2nnc(N)nc2-c2c[nH]c3ccc(F)cc23)c2cc(Br)ccc21`, for which the growth is 29.4%.
Under `CN1CCN(c2ccc(Nc3nc(NCCCNS(=O)(=O)c4cccc(F)c4)c4sccc4n3)cc2)CC1` stands 22.8%.
`CNC(=O)c1cc(-c2ccc(NC(=S)Nc3cccc(C(F)(F)F)c3)cc2)nc2cccnc12`: the growth is 102%.
Consider `NC(N)=NS(=O)(=O)c1ccc(N=Nc2c(N)nn(-c3ccc([N+](=O)[O-])cc3[N+](=O)[O-])c2N)cc1`, for which the growth was 104%.
With `N#Cc1c(-c2cccs2)cc(-c2cnccn2)nc1SCC(=O)N/N=C/c1ccncc1`, the growth was 101%.
On to `CCN(CC)c1ccc(/C=N/NC(=O)c2ccc(NS(C)(=O)=O)cc2)cc1`, for which the growth was 27.4%.
On to `CCCCCC[n+]1ccc(SCC(=O)n2ccc3ccccc32)c2ccccc21`, for which the growth is 59.1%.
In the case of `O=C(/C=C/c1cccc(F)c1)c1cccc(OCCCOc2cccc(C(=O)/C=C/c3cccc(F)c3)c2)c1`, the growth was 69.8%.
In the case of `NC(=O)n1c(=O)n(-c2cccc(C(F)(F)F)c2)c(=O)c2cc(-c3ccc(F)cc3F)ccc21` it was -14% (active); in that of `CCCCCc1ccc(S(=O)(=O)Nc2cc(-c3csc(N)n3)ccc2OC)cc1`, 83%.
As to `COC(=O)c1cccc(NC2=CC(=O)C(C)=C(C)C2=O)c1`, the growth is 64.4%.
As to `O=C(/C=C/c1cccc(C(F)(F)F)c1)Nc1cccc(C(F)(F)F)c1`, the growth is -6.89% (active).
